HTR5A ag ctr – activates human HTR5A in OPRM1-OPRD1 agonist counter-screen. P47898. HTR5A agonist assay, luminescence, cell-based. activation, % at 9.3 µM. 340,000 tested, 0.61% active; in the data active means activation mostly above about 9.5%, no sharp cut-off; inactive means mostly below about 7.6%;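 further: 0% = cells with vehicle only and 100% = reference agonist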
HTR5A inv ag – counter-screen for OPRM1-OPRD1 inverse agonists: human HTR5A inverse agonism. P47898. HTR5A cell line, luminescence. inhibition, % at 9.3 µM. 340,000 tested, 0.083% active; in the data active means inhibition mostly above about 23%, no sharp cut-off; inactive means mostly below about 18%;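 further: 0% = cells with DMSO and 100% = no-cell wells with DMSO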
MOR-DOR ag-1 – OPRM1-OPRD1 heterodimerization agonism; cells, luminescence; P35372+P41143; activation, % at 9.3 µM; 340,000 tested, 0.3% active;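 further: 0% = vehicle-treated cells and 100% = reference agonist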
Target sequence (P35372 whole entry, looked up): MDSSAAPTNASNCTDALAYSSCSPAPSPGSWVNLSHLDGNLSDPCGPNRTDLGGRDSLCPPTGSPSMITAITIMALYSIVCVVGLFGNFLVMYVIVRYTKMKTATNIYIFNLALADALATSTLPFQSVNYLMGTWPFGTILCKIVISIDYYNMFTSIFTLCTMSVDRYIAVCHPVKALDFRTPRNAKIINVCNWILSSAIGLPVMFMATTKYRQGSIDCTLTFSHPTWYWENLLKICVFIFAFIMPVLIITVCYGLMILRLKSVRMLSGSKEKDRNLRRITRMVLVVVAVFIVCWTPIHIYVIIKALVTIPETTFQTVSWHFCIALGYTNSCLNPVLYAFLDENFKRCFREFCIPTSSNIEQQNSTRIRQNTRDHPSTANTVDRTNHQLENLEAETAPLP
Target sequence (P41143 whole entry, looked up): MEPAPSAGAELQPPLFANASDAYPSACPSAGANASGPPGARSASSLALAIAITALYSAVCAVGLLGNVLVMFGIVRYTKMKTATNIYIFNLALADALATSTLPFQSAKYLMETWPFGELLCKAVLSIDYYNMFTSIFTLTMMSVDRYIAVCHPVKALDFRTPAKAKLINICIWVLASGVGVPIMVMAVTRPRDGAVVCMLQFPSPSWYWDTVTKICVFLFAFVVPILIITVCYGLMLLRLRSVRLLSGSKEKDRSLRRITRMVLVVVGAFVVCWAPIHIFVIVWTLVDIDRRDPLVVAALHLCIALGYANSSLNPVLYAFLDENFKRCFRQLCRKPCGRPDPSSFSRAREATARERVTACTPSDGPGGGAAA
MOR-DOR inv ag – inverse agonists of human mu-delta opioid receptor heterodimerization; P35372+P41143; cell-based MOR-DOR heterodimer luminescence, inverse agonism; inhibition, % at 9.3 µM; 340,000 tested, 0.21% active; AID 504357; in the data active means inhibition above about 22%, passing the limit was not always enough;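 further: 0% = cells with DMSO and 100% = wells without cells with DMSO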
MOR-DOR ag-2 – counter-screen for HTR5A agonists: OPRM1-OPRD1 heterodimerization agonism; U2OS counter-screen cells, complementation luminescence, 3 h; activation, % at 9.3 µM; shares compounds with HTR5A ag ctr; 800 tested, 13% active
HTR5A ag confirm – confirmation of human HTR5A agonists; shares compounds with HTR5A ag ctr; HTR5A agonist cell assay, luminescence; activation, % at 9.3 µM; 800 tested, 17% active; AID 504915; in the data active means activation above about 17%;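 further: 0% = cells with vehicle only and 100% = full reference agonist response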
* = called active by the depositor; · = no result shown; ! = repeats disagree. In the library only some 1.1% were active in any assay of this set; here they are far more common. Unless noted, no stated cut-off is given here; in the data, active means activation above about 18%; inactive means the rest.

SMILES	HTR5A ag ctr	HTR5A inv ag	MOR-DOR ag-1	MOR-DOR inv ag	MOR-DOR ag-2	HTR5A ag confirm
O=C(c1ccc(Cl)c(S(=O)(=O)N2CCCC2)c1)N1CCN(c2ncccn2)CC1	20.4*	-54.5	-3.3	17.2	1.8	-0.3
C/C(=N/NS(=O)(=O)c1ccc(Br)cc1)c1ccc(NC(=O)c2ccc(C)o2)cc1	17.1*	-38.0	-1.3	5.5	3.5	-3.3
Cc1ccccc1NC(=O)C(=O)NCCc1c[nH]c2ccccc12	34.7*	-190.0	3.0	-16.4	2.2	61.0*
O=C(O)CNS(=O)(=O)Cc1ccccc1	0.8	0.6	-2.1	11.2	·	·
FC(F)(F)c1cnc(N2CCCN(C(=S)Nc3ccccc3)CC2)c(Cl)c1	17.1*	-44.2	7.0	-34.4	-2.2	-0.2
COC(=O)CCC[C@H]1CC2(C[C@H](CCCO[Si](C)(C)C(C)(C)C)N1C(=O)OC(C)(C)C)OCCO2	15.8*	-40.2	-0.9	4.8	118.9*	2.4
Cn1c(SCC(=O)NCC2CCCO2)nc2c([nH]c3ccccc32)c1=O (stereo unspecified)	22.4*	-5.6	0.6	-3.5	-0.9	1.2
c1ccc2c(c1)nc(N1CCCCC1)c1ccccc12	2.4	-6.1	3.8	-19.0	·	·
Cn1c(=O)c2sccc2n(Cc2cccc(Br)c2)c1=O	8.4	5.9	-0.9	5.1	·	·
O=C(c1ccc(Cl)c(S(=O)(=O)N2CCOCC2)c1)N1CCN(c2ccccc2F)CC1	8.3	-26.2	-1.0	5.3	·	·
COc1ccc(Cn2c(N)c(S(=O)(=O)c3cccs3)c3nc4ccccc4nc32)cc1	15.1*	-4.8	2.6	-13.3	3.1	3.3
Clc1ccc2c(N/N=C/c3cccc(Br)c3)ccnc2c1	9.2	-10.7	6.4	-34.6	·	·
O=C(Cc1ccccc1)NCc1ccncc1	0.3	-16.4	-1.8	9.2	·	·
COc1cc(C#Cc2c(-c3cncn3C)n(C)c3ccc(-c4ccc(CN5CCOCC5)cc4)cc23)cc(OC)c1	16.4*	-26.5	2.0	-11.4	19.6*	4.1
Fc1cccc(Cl)c1CSC1=NCCS1	2.1	-12.3	2.0	-16.6	·	·
c1ccc2c(c1)nc(N1CCOCC1)c1ccccc12	18.8*	4.4	2.6	-14.1	3.5	3.1
Cc1ccc(S(=O)(=O)N/N=C\C=C\c2ccccc2)cc1	38.1*	-74.5	2.0	-11.8	0.5	4.1
CCC(C)NS(=O)(=O)c1ccc(S(=O)(=O)N(CC(=O)Nc2ccccc2)Cc2ccco2)cc1 (stereo unspecified)	14.9*	-9.0	0.8	-4.0	-1.1	1.9
Cc1cccc(C(=O)N(Cc2nc3ccccc3c(=O)[nH]2)C2CCCCC2)c1	0.9	-2.3	-2.3	11.6	·	·
N=C1S/C(=C\c2ccc(O)cc2)C(=O)N1c1ccc(F)cc1	15.2*	-42.6	7.7	-40.5	7.4	10.2
Cn1nnnc1Sc1ncnc2scc(-c3ccc4c(c3)OCO4)c12	3.1	-14.9	-1.6	7.4	·	·
O=C1CC(c2ccccc2)Sc2ccccc2N1 (stereo unspecified)	17.0*	-46.7	-2.6	11.5	2.5	2.7
COc1ccc(-c2cn(CCN)c(-c3ccncc3)n2)cc1	5.1	-12.6	-0.5	2.6	·	·
CCCCCCCCCCCCCCCC[n+]1ccc(C(N)=O)cc1	1.8	-14.2	0.0	0.2	·	·
CC1(C)CC(n2c(NCCO)nc3c(c2=O)C2(CCCC2)Cc2ccccc2-3)CCO1 (stereo unspecified)	22.8*	-59.8	4.1	-25.9	0.8	0.1
SMILES	HTR5A ag ctr	HTR5A inv ag	MOR-DOR ag-1	MOR-DOR inv ag	MOR-DOR ag-2	HTR5A ag confirm
COc1ccc(CCNC(=O)COc2ccc(N(C)S(=O)(=O)c3ccc(C)cc3)cc2)cc1	16.0*	1.0	0.1	-0.6	-0.6	-3.5
COc1cc(/C=C2\SC(=O)N(CCN)C2=O)ccc1OS(=O)(=O)c1cc(C)ccc1C	22.0*	-63.7	8.7	-42.1	18.6*	15.1
Cc1ccc(C(=O)COC(=O)C(C)N2C(=O)C3C4CCC(C4)C3C2=O)cc1C (stereo unspecified)	-1.4	8.5	-2.0	14.0	·	·
O=C(CSC(=S)N1CCCC1)NCCc1ccccc1	7.0	-12.3	-1.6	10.2	·	·
CC(C)N1C(=O)C(O)(C2COC(C)(C)CC2=O)c2ccccc21 (stereo unspecified)	0.8	-11.5	-2.1	10.9	·	·
CCn1c(C)nc2cc(C(=O)NN=Cc3ccccc3OC(F)F)ccc21	18.4*	-45.6	-1.4	6.2	16.4	7.0
CCN(CC(=O)Nc1ccc(NC(C)=O)cc1)C(=O)c1ccc(C(=O)c2ccccc2)cc1	21.6*	-65.7	-3.5	13.1	0.4	30.5*
C/C(=N\NC(=O)C(O)c1ccccc1)c1ccc(Br)s1 (stereo unspecified)	3.0	-11.5	-1.9	8.7	·	·
COc1cc(-c2nc3ccc(C)cn3c2Nc2ccc3c(c2)OCCO3)ccc1O	42.9*	-108.0	2.5	-13.1	3.1	38.8*
Cc1ccc(N=C2C(=O)Nc3ccc(Br)cc32)cc1	-1.6	5.6	-5.2	23.8	·	·
COc1c(C(=O)NC(=S)Nc2nnn(C)n2)cc2ccccc2c1Br	-0.8	2.0	-0.6	3.1	·	·
CCCCC(=O)Nc1cccc(NC(=O)c2ccccc2Br)c1	0.6	-11.3	-1.5	8.0	·	·
O=C(NNC(=O)c1ccc2nc[nH]c2c1)c1ccccc1	5.9	-16.5	0.0	0.2	·	·
CCOC(=O)C(=O)/C(C#N)=C/Nc1ccccc1	-6.0	13.2	-3.0	14.8	·	·
CCc1nc2oc3ccccc3c(=O)c2c(=O)n1-c1ccccc1	14.4*	-3.5	-4.1	20.7	-2.1	-3.3
O=C(O)c1ccc(NC(=S)NC(=O)c2cccnc2)cc1	-5.1	-13.4	-4.9	25.0	·	·
CNc1ccccc(-c2ccc3ccccc3n2)c1=O	15.2*	-111.0	2.6	-14.0	0.3	38.8*
C=C1C(=O)OC2CC1C(O)CC(C)=CCCC(C)=CC(O)CC2C (stereo unspecified)	18.4*	-70.6	-0.9	4.0	-1.8	-4.0
O=C(COC(=O)c1ccccc1[N+](=O)[O-])NNC(=O)c1cccs1	15.6*	-3.0	-1.3	7.1	-0.1	0.1
CC(C)(C)c1ccc(Oc2ccc(NC(=O)c3ccco3)cn2)cc1	15.9*	15.9	6.5	-32.5	27.6*	-2.3
O=C(c1cc(C2CC2)nn1-c1ccccc1)N1CCN(c2ccccn2)CC1	-0.2	11.1	-1.8	8.7	·	·
O=C(c1ccc2c(=O)n(Cc3ccc(Cl)cc3)c(=S)[nH]c2c1)N1CCOCC1	3.4	-1.2	-0.7	3.9	·	·
COc1ccc(NCc2nnc(-c3ccccc3)o2)cc1	2.1	1.3	-1.5	7.5	·	·
